Consider ten compounds from PubChem BioAssay AID493011 (Sanford-Burnham Center for Chemical Genomics, 2011).

In all, about 330,000 compounds went through this assay and about 1,400 (0.42%) were called active.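 Rule for the calls: active = at least 40% inhibition at 20 µM here, with at most 30% in a related deaminase screen; inactive = the rest.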 Only a selection was taken, and actives are over-represented in it overall.

DNA dC->dU-editing enzyme APOBEC-3A (Homo sapiens), sequence (P31941 whole entry, looked up): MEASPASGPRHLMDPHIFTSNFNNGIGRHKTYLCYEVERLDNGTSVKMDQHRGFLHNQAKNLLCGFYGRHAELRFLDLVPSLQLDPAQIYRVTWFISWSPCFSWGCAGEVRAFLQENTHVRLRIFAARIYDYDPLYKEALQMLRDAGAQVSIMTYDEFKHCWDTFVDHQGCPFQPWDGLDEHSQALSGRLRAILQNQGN

This experiment addresses DNA dC->dU-editing enzyme APOBEC-3A (Homo sapiens) (UniProt P31941). Nature of the experiment: blockers of A3A cytidine deamination on DNA – biochemical, FAM/TAMRA oligo cleavage fluorescence, selectivity assay for APOBEC3G inhibitor project, primary screen (AID 493011).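 Note: plate controls were A3A with DMSO for no effect and wells lacking A3A enzyme for full effect.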 The settings on record: recombinant A3A, FAM/TAMRA ssDNA deamination fluorescence; at 20 µM; stronger effect = higher value.
Consider `CCN(CC)CCOC(=O)c1cc2cc(COC)ccc2o1`, for which the inhibition (usually the change of the read-out against control, counted positive when it falls) was 75.9% (active).

Consider `COC(=O)C1=C(c2cccc(OCc3ccccc3)c2)C[C@@H]2CC[C@H]1N2C(=O)NNCc1ccccc1`, for which the inhibition was -3.97% (inactive).

`O=C(c1cc(S(=O)(=O)N2CCOCC2)ccc1F)N1CCC2(CC1)OCCO2`: the inhibition is 4.32% (inactive). With `CNC(=O)O/N=C(\N)Cc1csc2ccccc12`, the inhibition is 1.51% (inactive). In the case of `O=C(O)CCn1cc(C=C2C(=O)NC(=S)NC2=O)c(-c2cccc(Br)c2)n1`, the inhibition is 40.8% (active). For the compound `CC(=NC1CCN(Cc2ccccc2)CC1)c1c(O)n(C)c(=O)n(C)c1=O`, the inhibition is 1.55% (inactive). With `CC(=C1C(=O)c2ccccc2C1=O)N1CCN(CCN=Cc2c(O)n(C)c(=O)n(C)c2=O)CC1` the figure was 1.68% (inactive).

As for `CC[N+]1(C)CCCC(OC(=O)C(O)(c2ccccc2)c2ccccc2)C1` (stereo not given), the inhibition was -0.37% (inactive). Take `COc1cc(OC)cc(C2(C#N)CCN(C)CC2)c1`: the inhibition was 3.94% (inactive). As to `CN(C)c1nc(N(C)C)nc(N(C#N)CCCl)n1`, the inhibition is -2.95% (inactive).
